Assay outcomes from PubChem BioAssay.
Hits are enriched below; roughly 5.6% of the tested compounds scored in any of these assays.
PKM2 act: qHTS Assay for Activators of Human Muscle isoform 2 Pyruvate Kinase; Pyruvate kinase PKM (Homo sapiens), P14618; purified PKM2, Kinase-Glo ATP luminescence, activation; response scale: 0% is enzyme alone, no compound; Potency, µM (titrated, usually from 57.5 µM), for inactives: top-dose activation, most hits filed as activators; 0.34% of 260,000 active; further: potency means the concentration at half of the fitted maximal effect; nearly all actives have a fitted effect of over 55% in size
Target sequence (P14618 whole entry, looked up, canonical isoform): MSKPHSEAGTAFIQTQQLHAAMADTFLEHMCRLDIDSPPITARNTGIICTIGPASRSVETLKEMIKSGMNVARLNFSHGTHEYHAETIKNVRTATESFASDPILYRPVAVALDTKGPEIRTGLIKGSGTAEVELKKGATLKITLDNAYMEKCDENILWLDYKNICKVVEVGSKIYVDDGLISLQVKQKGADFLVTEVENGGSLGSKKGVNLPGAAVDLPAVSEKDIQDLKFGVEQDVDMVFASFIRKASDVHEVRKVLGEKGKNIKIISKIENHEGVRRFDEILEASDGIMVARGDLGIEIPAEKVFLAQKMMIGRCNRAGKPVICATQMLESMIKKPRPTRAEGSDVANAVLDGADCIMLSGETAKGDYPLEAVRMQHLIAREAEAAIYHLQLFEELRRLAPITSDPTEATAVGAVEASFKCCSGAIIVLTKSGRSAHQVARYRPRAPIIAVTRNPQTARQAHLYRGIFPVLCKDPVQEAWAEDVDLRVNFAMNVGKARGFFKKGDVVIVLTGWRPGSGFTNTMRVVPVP
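Kinase-Glo luminescence reports ATP generated from ADP (0.1 mM) and PEP (0.5 mM) by purified hPK-M2 after 1 h at room temperature, pH 7.2 imidazole buffer; intermediate enzyme activity allows detecting inhibitors and activators.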
VP16 counter: VP16 counterscreen qHTS for inhibitors of ROR gamma transcriptional activity; Drosophila S2 Gal4-VP16 UAS-luciferase, luminescence, 20 h; Potency, µM (top dose mostly 53.6 µM), for inactives: at the highest dose activity, negative = inhibition, usual class: inhibitors; 3.5% of 310,000 active; AID 2546, 2010;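 further: Gal4-VP16 expression switched on by copper sulfate through the metallothionein promoter; potency means the concentration at half of the fitted maximal effect; nearly all actives have a fitted effect of over 50% in size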
Six1-Eya2 inh: qHTS Assay for Inhibitors of the Six1/Eya2 Interaction; Homeobox protein SIX1 (Homo sapiens) + Protein phosphatase EYA2 (Homo sapiens), …; AlphaScreen GST-Six1/His-Eya2 binding, biochemical; active compounds read low; activity change, % (concentration not given with the values); 0.56% of 360,000 active; in the data active means activity change below about -65%; inconclusive means mostly about -30% to -63%
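GST-Six1 + His-Eya2 (5X stock: 250/500 nM); Tris pH 8.0, 300 mM NaCl, 0.05% BSA, 0.02% Tween 20; GSH donor/Ni acceptor beads; 1 h 37 °C dark; AlphaScreen readout.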
CtBP-E1A blk: qHTS Assay for Inhibitors of the CtBP/E1A Interaction; AlphaScreen GST-E1A/His-CtBP binding, 1536-well; active compounds read low; activity change, % (concentration not given with the values); 0.49% of 340,000 active; AID 651724, 2012; in the data active means activity change below about -65%; inconclusive means mostly about -30% to -63%
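Protein mix (5X: 125 nM each GST-E1A, His-CtBP) was incubated with pinned compound 2 h at 37 deg C in dark, in 50 mM Tris pH 8.0 buffer with 300 mM NaCl. Glutathione donor and nickel acceptor beads followed; AlphaScreen signal read after 1 h.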
RORg inh: qHTS for inhibitors of ROR gamma transcriptional activity; AID 2551, 2010; Potency, µM (doses to about 53.6 µM), inactives show at the top dose activity change, negative = inhibition, actives largely listed as inhibitors; Drosophila S2 Gal4-RORgamma UAS-luciferase reporter, 20 h; Nuclear receptor ROR-gamma (Mus musculus), P51450; 5.4% of 310,000 active; further: potency means the concentration at half of the fitted maximal effect; nearly all actives have a fitted effect of over 60% in size
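Stable Schneider cell line, Gal4 DNA-binding domain fused to ROR gamma, UAS-luciferase. Cmpd 1 hr RT → CuSO4 700 uM final → 20 hr RT → luciferase reagent 10 min → luminescence.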
Numbers without * were called inactive; ? = inconclusive; / = no result given; [ ] = another dose, or the depositor's remark. Unless noted, the call rests on the fitted dose curve; in most records, active means well fitted curve in the direction sought with a large enough effect; inconclusive means small, poorly fitted or top-dose-only effect, or another doubt; inactive means no such curve, though single readings can be large; an effect the other way counts as inactive or inconclusive. On the % scale 0 is the no-effect control and ±100 the full control effect.

SMILES	PKM2 act	VP16 counter	Six1-Eya2 inh	CtBP-E1A blk	RORg inh
Cc1noc(C)c1-c1ccc2ncnc(NCc3cccc(-c4ccccc4)c3)c2c1	/	?	/	/	7.8%
CC(Cc1ccccc1)=NNc1ccc([N+](=O)[O-])cc1[N+](=O)[O-]	/	/	-65.3*	?	/
O=C(NNC(=S)Nc1ccc(Br)cc1)c1cccnc1	-3.7%	?	-6.0	2.7	10µM*
COc1cccc(NS(=O)(=O)c2ccc(C)c(C(=O)N3CCCCC3)c2)c1	-0.3%	-1.7%	7.5	3.6	-9.1%
Cc1ccc(-c2nn(-c3cccc(F)c3)cc2CN(Cc2nccn2C)C(C)C)o1	?	?	-19.1	-10.3	5.62µM*
COc1ccc(/C=C/C(=O)Nc2c(C(=O)O)[nH]c3ccccc23)cc1OC	-7.5%	-0.3%	-3.3	-9.7	18.4%
COc1cccc(C(=O)NCC(=O)OCC(=O)C(C)(C)C)c1	0.0%	-3.5%	5.6	/	2.51µM*
COc1ccc(-c2nc(C)ncc2N=Nc2ccccc2)cc1	-1.6%	10.1%	?	?	13.3%
Cc1cc(N/C=C/C(=O)c2ccccc2)ccc1Br	-5.7%	?	4.8	/	?
C=C(C)C1(O)OC(=O)C=C1OC (stereo unspecified)	0.6%	11.2µM*	2.4	9.3	12.6µM*
CCC(=O)NC(=S)Nc1ccc(NC(=O)c2ccco2)c(OC)c1	-5.0%	?	25.7	30.6	12.6µM*
C1=C(c2ccccc2)Nc2ncnn2C1c1ccccc1 (stereo unspecified)	/	/	3.1	2.1	/
CC12CCC(=O)N1C(C(=O)NCCN1C(=O)S/C(=C\c3ccc(F)cc3)C1=O)CS2 (stereo unspecified)	/	/	-2.4	-2.6	/
CCCOc1nc(C)cc(COC)c1C(N)=O	1.4%	-3.5%	-6.5	-11.0	-16.3%
CCCCNC(=S)NNc1c(Cl)cc(Cl)cc1Cl	-0.6%	5.01µM*	4.1	-1.9	2.51µM*
Cc1cc(C(F)(F)F)n(-c2ccc(N)cc2)n1	2.5%	-1.2%	-4.7	-14.2	19.9%
COCCn1c(C)cc(C(=O)Cn2nc(C(=O)O)c3ccccc3c2=O)c1C	0.9%	?	-12.7	/	5.62µM*
CC(C)c1nc(SCC(=O)c2ccc(F)cc2)c2ccccc2n1	1.5%	?	22.1	7.1	5.62µM*
C=CCNC(=S)NNC(=O)c1csc(C)c1CC	3.4%	-16.6%	-1.8	4.2	8.91µM*
NC(C(=O)O)C(O)c1ccc(O)c(O)c1 (stereo unspecified)	/	2.2%	/	/	-6.8%[10 µM]
COc1ccc2c(-c3ccccc3)cc(SCC(=O)NC3CCS(=O)(=O)C3)nc2c1 (stereo unspecified)	6.5%	-5.8%	-5.5	-4.7	11.2µM*
Cc1nc2cc(NC(=O)c3ccco3)ccc2n1C	-14.0%	?	9.3	5.2	15.8µM*
Clc1ccc(-c2ccc(/C=N/Nc3nncc(-c4ccccc4)n3)o2)cc1	-2.0%	0.794µM*	-3.6	-6.5	0.794µM*
Cc1cccc(Nc2nnc(SC/C(O)=C(\C#N)c3nc4ccccc4[nH]3)s2)c1	7.9%	11.2µM*	-13.6	-21.7	7.08µM*
Cc1ccc(F)c(NC(=S)Nc2cccc3ccccc23)c1	3.0%	?	/	/	11.2µM*
SMILES	PKM2 act	VP16 counter	Six1-Eya2 inh	CtBP-E1A blk	RORg inh
CC1=NN(C(N)=S)C(=O)C1N=Nc1cccc2ccccc12 (stereo unspecified)	-2.3%	2.82µM*	/	/	0.631µM*
Cc1[nH]n(-c2ccccc2)c(=O)c1/C=N/Nc1nncc(-c2ccccc2)n1	-13.4%	0.0022µM*	-91.3*	-91.3*	0.0501µM*
CC(C)N(Cc1ccccc1)C(=S)Nc1cccnc1	-7.1%	-11.4%	6.5	3.3	-11.5%
Cc1ccc(C(c2nnnn2CCc2ccccc2)N2CCC(C)CC2)cc1 (stereo unspecified)	2.7%	14.1µM*	10.6	-2.0	?
CCOC(=O)C1=CN(CC)S(=O)(=O)NC1CC (stereo unspecified)	/	/	1.4	-0.3	/
CNC(=S)NNC(=O)c1cc(-c2cccnc2)nc2ccccc12	6.1%	15.8µM*	-0.7	-0.7	7.08µM*
O=C(NCCCl)NNc1c(Cl)cc(Cl)cc1Cl	-3.7%	3.2%	4.4	-2.6	-28.7%
CC(Oc1ccc(Br)cc1)C(=O)N1CCc2ccccc21 (stereo unspecified)	-15.0%	3.2%	10.8	9.0	12.4%
O=C(CC1Sc2ccccc2NC1=O)NCc1ccc(Cl)cc1 (stereo unspecified)	-0.1%	0.7%	4.5	13.5	1.6%
CC(C)=CCC1C(=O)N(c2ccccc2)N(c2ccccc2)C1=O	/	?	/	/	-20.0%[10 µM]
COc1ccc(Cl)cc1-c1n[nH]c(=S)n1Cc1ccccc1	-0.8%[11.5 µM]	5.01µM*	5.2	3.3	5.01µM*
CC(C)N(C(=O)[C@H]1CC(CC(=O)NCc2cccc(C(F)(F)F)c2)C(=O)N2CCc3c([nH]c4ccccc34)[C@]12C)C(C)C (stereo partly specified)	/	/	-19.1	-14.3	/
COCCN(Cc1ccc(OC)cc1)c1c(C)nc2ccc(C(=O)NCCc3c[nH]c4ccccc34)cn12	/	/	-7.4	-7.3	/
Cc1ccc(/C=N\NC(=O)/C(=C\Nc2nccc(C)n2)NC(=O)c2ccccc2)cc1	0.8%	-2.6%	-7.6	1.1	0.6%
O=C(N/N=C/c1sc(N2CCOCC2)nc1-c1ccccc1)c1ccccc1F	0.0%	-8.0%	0.0	-11.0	-1.4%
Cc1cc(C)c(C)c(C(=O)C(=O)c2ccccc2)c1	/	/	8.8	-5.1	/
Cc1cccc(C(=O)NC(=S)N2CCN(C(=S)NC(=O)c3cccc(C)c3)CC2)c1	2.0%	0.794µM*	-13.5	0.1	0.794µM*
Cc1cc(-c2n[nH]c(=S)n2Cc2ccco2)nn1C	-7.3%	-26.3%	2.8	-4.1	?
